Source: PubChem (National Center for Advancing Translational Sciences (NCATS))
Most compounds without a hit are left out; they make up all but 12% or so of the library.
G9a inh: blocks human histone lysine methyltransferase G9a. Q96KQ7. G9a H3K9 monomethylation, AlphaScreen, 2 h. Potency, µM (highest dose often 102 µM), for the others: at the top dose activity, negative = inhibition, actives largely listed as inhibitors. 350,000 tested, 8.8% active; note: potency is the fitted concentration of half-maximal effect; % is set by controls: 0 for no effect and ±100 for the full control effect; nearly all actives have a fitted effect of over 75% in size
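Quantitative HTS format: methyltransferase activity on a biotin-tagged H3K9 peptide is measured by AlphaScreen, using a rabbit anti-monomethyl-H3K9 antibody with streptavidin donor and anti-IgG acceptor beads. Final levels are 20 nM enzyme, 500 nM peptide, 20 uM SAM; 2 h RT.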
PLK1 PBD inh: inhibitors of human PLK1 polo-box domain binding; P53350; Plk1 PBD binding of FITC phosphopeptide, fluorescence polarization; Potency, µM, for inactives: max response, negative = inhibition, usual class: inhibitors; 360,000 tested, 2.8% active; AID 720504; note: potency is the fitted concentration of half-maximal effect; series mostly up to about 57 µM; % is set by controls: 0 for no effect and ±100 for the full control effect; nearly all actives have a fitted effect of over 65% in size
Target sequence (P53350 whole entry, looked up, the tested form may be a part): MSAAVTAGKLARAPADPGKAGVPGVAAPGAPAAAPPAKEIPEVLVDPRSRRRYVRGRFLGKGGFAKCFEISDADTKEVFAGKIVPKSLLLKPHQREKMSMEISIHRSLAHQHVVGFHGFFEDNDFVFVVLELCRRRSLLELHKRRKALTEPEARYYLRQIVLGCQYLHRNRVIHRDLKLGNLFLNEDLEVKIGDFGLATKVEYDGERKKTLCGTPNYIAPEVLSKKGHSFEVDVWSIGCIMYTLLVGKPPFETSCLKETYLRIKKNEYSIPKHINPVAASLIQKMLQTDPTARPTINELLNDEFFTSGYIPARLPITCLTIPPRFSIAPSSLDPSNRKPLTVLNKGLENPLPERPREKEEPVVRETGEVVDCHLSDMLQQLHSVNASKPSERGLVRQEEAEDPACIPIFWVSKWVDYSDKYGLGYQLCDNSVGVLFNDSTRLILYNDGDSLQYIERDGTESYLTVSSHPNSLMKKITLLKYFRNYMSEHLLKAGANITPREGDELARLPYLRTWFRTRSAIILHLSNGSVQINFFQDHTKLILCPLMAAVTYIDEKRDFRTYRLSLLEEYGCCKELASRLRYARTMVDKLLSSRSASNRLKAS
BAZ2B block: BAZ2B (human) inhibition; AID 504333; 360,000 tested, 4.4% active; Potency, µM (titrated, usually from 114 µM), inactives show top-dose activity change, negative = inhibition, usual class: inhibitors; AlphaScreen BAZ2B-H3K14Ac peptide displacement; note: potency is the fitted concentration of half-maximal effect; % is set by controls: 0 for no effect and ±100 for the full control effect; nearly all actives have a fitted effect of over 60% in size
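BAZ2B (50 nM) with biotin-H3(5-23)K14Ac peptide (50 nM) in PBS pH 7.4, 0.01% Tween-20, preformed 30 min, then compound 30 min at room temperature; top concentration 110uM. AlphaScreen streptavidin donor/nickel chelate acceptor beads (10 ug/mL final), 20 min dark, signal read.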
HP1b chromo inh: inhibitors of HP1-beta chromodomain binding to methylated histone tails; AlphaScreen HP1-beta / biotin-H3K9me3 peptide binding; P83916; 390,000 tested, 0.56% active; Potency, µM (series often up to 114 µM), for the others: at the top dose activity change, negative = inhibition, most hits filed as inhibitors; AID 540317; note: potency is the fitted concentration of half-maximal effect; nearly all actives have a fitted effect of over 70% in size
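HP1-beta protein (50 nM final) preincubated 30 min at room temperature with biotinylated H3(1-18)K9me3 peptide (50 nM) in PBS pH 7.4, 0.01% Tween-20, then compound added for 30 min. AlphaScreen streptavidin donor/nickel chelate acceptor beads (10 ug/mL final), 30 min dark, luminescence read.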
PI5P4K alpha inh: PI5P4K alpha (human) kinase inhibition | PI5P4Kalpha enzyme, ADP-Glo luminescence, 60 min; active compounds read low | AID 652105 | 330,000 tested, 1.2% active | P48426 | max response, %; active = max response of -50% or lower; inconclusive = between -30% and -50%; inactive = -30% or higher; note: value at the top dose of about 77 µM; % is set by controls: 0 for no effect and ±100 for the full control effect
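PI5P4Kalpha ADP-Glo assay; 5 microM ATP final; 60 min RT reaction; HEPES pH 7.4/EGTA/CHAPS, 5% DMSO; controls lacking substrate or enzyme; luminescent end-point.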
JMJD2A Tudor: blocks the human JMJD2A Tudor domain. AlphaScreen JMJD2A-Tudor / H3K4me3 peptide binding. Potency, µM (series often up to 114 µM), for inactives: top-dose activity change, negative = inhibition, actives largely listed as inhibitors. 390,000 tested, 4.4% active. AID 504339; note: potency is the fitted concentration of half-maximal effect; % is set by controls: 0 for no effect and ±100 for the full control effect; nearly all actives have a fitted effect of over 50% in size
Starred values were filed as active, the others as inactive; ? = inconclusive; / = not tested or not shown; [ ] = remark or other dose. Unless noted, calls come from the whole dose curve; as a rule, active = well fitted curve in the direction sought with a large enough effect; inconclusive = small, poorly fitted or top-dose-only effect, or another doubt; inactive = no such curve, though single readings can be large; an effect the other way counts as inactive or inconclusive.

SMILES	G9a inh	PLK1 PBD inh	BAZ2B block	HP1b chromo inh	PI5P4K alpha inh	JMJD2A Tudor
Cc1ccc(C(C)C)c(OCCN(C)C)c1	3.5µM*	0%	35µM*	?	3	2.8µM*
Cc1ccc(NS(=O)(=O)c2ccc3nc(-c4ccccc4)[nH]c3c2)c(Cl)c1	5%[59 µM]	/	2%	41%	/	1%
Cc1cn2c(=O)cc(COc3cccc(NC(=O)c4ccccc4Cl)c3)nc2s1	-17%[59 µM]	/	-19%	24%	/	-10%
COc1ccc(OC)c(NC(=O)CSc2nnc(CNC(=O)c3cccs3)o2)c1	-12%	-20%	-13%	51%	2	-1%
Cc1ccc(-n2c(C)cc(C(=O)C(=O)Nc3ccccc3)c2C)c(C)c1	-38%[59 µM]	/	0%	33%	/	-10%
COc1ccccc1-c1nc(C#N)c(N2CCCCCC2)o1	45µM*	-2%	?	-43%	/	?
O=S(=O)(c1ccc(Cl)s1)N1CCN(CCc2ccccc2)CC1	/	-13%	-12%	28%	-2	-7%
CCOc1ccc(Nc2nc(C)c(NC(=O)c3cccc(F)c3)c(Nc3ccc(OCC)cc3)n2)cc1	20µM*	/	3%	39%	/	?
Cn1nnc2cc(C(=O)N3CCN(c4ccccn4)CC3)ccc21	18µM*	-9%	4%	-2%	-12	-12%
C/C(=N\Nc1ccc(Cl)c(C(=O)O)c1)c1ccccn1	/	-15%	-14%	28%	-3	5%[11.4 µM]
Cc1ccc2c(c1)CC(C)N2S(=O)(=O)c1nnc(NC(=O)c2ccccc2F)s1 (stereo not drawn)	-31%[59 µM]	/	?	-28%	/	-31%
COc1cc(Nc2cc(C)nc3ncnn23)cc(OC)c1OC	45µM*	-3%	8%	68%	3	-7%
O=C1CCc2cc(S(=O)(=O)Nc3ccc(F)cc3)ccc2N1	1%[0.501 µM]	-14%	4%	23%	6	-4%
O=C1/C(=C/N(C(=O)c2ccco2)c2ccc(Cl)cc2)Sc2ccccc21	-3%[59 µM]	?	-38%	-20%	-27	?
N#Cc1c(-c2cccnc2)c2c([nH]c1=O)-c1ccccc1OC2	?	-3%	6%	38%	-59*	3%
C=CCN1C(=O)/C(=C\c2ccc(OC(=O)c3ccco3)c(OC)c2)SC1=S	14µM*	3%	10µM*	-20%	0	?
Cc1c(CCC(=O)O)c(=O)oc2c(C)c3occ(-c4ccc(Br)cc4)c3cc12	45µM*	27µM*	56µM*	?	-25	?
O=C(N[C@@H](Cc1c[nH]c2ccccc12)C(=O)O)c1ccc(Cl)cc1	22%	4%	19%	15%	1	-14%
CCOC(=O)c1cc(-c2ccc(/C=C3/C(=O)N(c4ccc(C(=O)O)cc4)N=C3C)o2)ccc1Cl	7.1µM*	0.84µM*	18µM*	?	-25	14µM*
Cc1ccccc1OCC(=O)OCC(=O)Nc1ccc(N2CCOCC2)cc1	-7%	3%	?	21%	-6	-15%
CN1CCc2c(sc3c2C(=O)NC(c2ccccn2)N3)C1 (stereo not drawn)	25µM*	?	45µM*	36%	/	20µM*
CCn1c(NN)nc2sc3c(c2c1=O)CCC3	45µM*	-4%	3%	-22%	-59*	?
CCOc1ccc(-c2csc(Cn3c(CN4CCN(C)CC4)nc4ccccc4c3=O)n2)cc1	22µM*	24µM*	?	?	-10	22µM*
COc1ccc(N=Cc2c(O)c3ccccc3n2C(C)=O)cc1	25µM*	22%	-17%	71%	3	10%
COc1ccc(/C(O)=C2/C(=O)C(=O)N(CC3CCCO3)C2c2ccc(O)c(OC)c2)cc1 (stereo not drawn)	50µM*	-17%	-6%	-18%	-3	-26%
SMILES	G9a inh	PLK1 PBD inh	BAZ2B block	HP1b chromo inh	PI5P4K alpha inh	JMJD2A Tudor
O=C(NCC1CCCO1)c1cccc(C(=O)NCC2CCCO2)c1 (stereo not drawn)	/	-2%	7%	23%	5	-12%
COC(=O)c1c(N)n(-c2cc(Cl)cc(Cl)c2)c2nc3ccccc3nc12	-8%[59 µM]	/	?	-8%	/	-12%
Cc1cc2oc(C(=O)N(Cc3ccco3)Cc3ccccc3Cl)c(C)c2cc1C	12%[59 µM]	/	3%	44%	/	-6%
O=C(Nc1ccc(N2CCCCC2)cc1)c1ccccn1	45µM*	-18%	?	?	-24	?
COc1ccc(NC(=S)Nc2ncccc2C)c(OC)c1	?	?	40µM*	?	/	50µM*
O=C(Cn1c(SCCOc2ccccc2)nc2ccccc21)N1CCOCC1	-29%[59 µM]	/	2%	43%	/	-1%
Cc1cc(N2C(=O)C(O)=C(C(=O)c3cc4ccccc4o3)C2c2cccc(Cl)c2)no1 (stereo not drawn)	40µM*	?	-25%	-11%[57 µM]	-81*	?
COc1cc(OC)cc(C(=O)c2c(C)c(C#N)c3ccccn23)c1	-1%	0%	5%	71%	-11	34%
Cc1nc2cnc(N3CCN(C)CC3)nc2n(-c2ccccc2)c1=O	9%[0.501 µM]	/	/	/	/	/
S=c1[nH]nc(COc2ccccc2)n1/N=C/c1ccc(Br)cc1	20µM*	27µM*	-6%	5%	-3	-21%
CC(C)C[C@@H](CN1CCCC1CN1C(=S)NC[C@@H]1Cc1ccc(O)cc1)N1C[C@H](Cc2ccc(O)cc2)N(CC2CCCCC2)C1=S (stereo partly drawn)	/	19µM*	/	-13%	?	40µM*
COc1cccc(NC(=O)COC(=O)c2sccc2C)c1	/	-2%	/	14%	-12	-18%
CC(C)n1c(CSCc2ccc(Cl)cc2Cl)n[nH]c1=S	13µM*	?	?	-5%	5	-12%[57.1 µM]
O=[N+]([O-])c1cccc2c(S(=O)(=O)N3CCCCC3)cccc12	56µM*	-8%	71µM*	?	0	?
O=C(CSc1nc(-c2cccs2)nc2cc(=O)[nH]n12)Nc1ccc(F)cc1	26%[59 µM]	/	-4%	21%	/	-17%
Cc1cn([C@H]2C[C@H](O)[C@@H](/C=C/C(=O)NCCN3CCOCC3)O2)c(=O)[nH]c1=O	/	-12%	/	/	0	/
Cc1cc(C)nc(SCC(=O)O)n1	-14%	-6%	-107%	37%	1	-14%
CC(=O)N1CCN(c2ccc(NC(=O)c3cc4ccccc4o3)cc2)CC1	-37%	2%	-24%	29%	0	0%
Cc1[nH]c2ccccc2c1C(c1ccncc1)N1CCC(C)CC1 (stereo not drawn)	28µM*	?	-11%	-12%	2	?
COc1ccc(NC(=O)/C=C/c2ccco2)cn1	45µM*	-24%	?	6%	-10	-18%[57.1 µM]
CC(C)(C)OC(=O)N1CCCC1C(=O)NC1COC2CC(n3ccc(=O)[nH]c3=O)OC12 (stereo not drawn)	/	/	/	50%	/	-10%
CCN(CC(=O)Nc1c(F)cccc1F)C(=O)c1cccc(S(=O)(=O)N2CCCCCC2)c1	26%[12.7 µM]	-15%	4%	27%	-1	-5%
Cc1cc(C(=O)NNC(=O)c2cccc(C(F)(F)F)c2)no1	1%	-8%	5%	19%	4	-9%
CN(Cc1ccccc1)C(=S)NC(=O)c1cccs1	40µM*	-12%	?	13%	6	-33%
